Values joined by “and” are separate entries in the source; they are usually repeats but may differ in a detail not shown here. Equal entries are not always repeated. Structures can show the parent of a compound that is named as a salt. Among all 5,800 compounds or so, about 620 (11%) showed activity. This is one part of a sample in which actives are shown more often than they occur. Values without a mark were called inactive.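 Rule for the calls: active = score above a cut-off or among the top three wells of a plate; in these data no inactive exceeds 0.85.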

The record followed here is the supplement of paper PMC9135407.

The subject of this experiment is primary human hepatic stellate cells (donor 1). In words: scaled lipid accumulation score (0 = DMSO-like, 1 = nortriptyline-like); higher = stronger HSC inactivation (lipid re-accumulation), active = hit call of the paper. To be noted: 48 h.
Where [1] appears, read: library stock concentration: 1 mM.
[2] abbreviates: library stock concentration: 10 mM.
Where [3] appears, read: library stock concentration: 3.33 mM.
[4] abbreviates: library stock concentration: 80 uM.
Setting [5] is: library stock concentration: 400 uM.
Setting [6] is: library stock concentration: 2 mM.
The mark [7] stands for this setting: library stock concentration: 6.4 mM.

As for `CCCCCCCCCCCCCCCCCCCCCCCCC(=O)OC` [Pentacosanoic Acid methyl ester], the “scaled lipid accumulation score” value under setting [1] is ≤ 0.
For the compound `CCCc1cc(C(=O)c2ccc(-c3ccccc3)cc2)ccc1OCCCN1CCCc2c(OC(C)(C)C(=O)O)cccc21`, the “scaled lipid accumulation score” value under setting [1] was ≤ 0.
With `CCCCCCCCC=CCCCCCCCCCCCC(N)=O` [13-Docosenamide], under setting [1], the “scaled lipid accumulation score” value is ≤ 0.
Consider `[O-][n+]1cccc(CO)c1`, for which the “scaled lipid accumulation score” value under setting [2] is ≤ 0.
Take `CCCCC/C=C\C/C=C\C/C=C\C/C=C\CCCC(=O)OC(CO)CO` [2-Arachidonoyl Glycerol]: under setting [1], the “scaled lipid accumulation score” value was ≤ 0.
For `CCCCC/C=C\C/C=C\C/C=C\C/C=C\CCCC(=O)OC(CO)CO` [2-Arachidonoylglycerol], under setting [1], the “scaled lipid accumulation score” value is 0.011.
Consider `CCCCCCCCCCCCCCCCn1cc[n+](Cc2ccccc2)c1C.[I-]`, for which the “scaled lipid accumulation score” value under setting [3] is 0.92 (active).
With `CCCCCCCCCCCCCCCCn1cc[n+](Cc2ccccc2)c1C` [eEF-2 Kinase Inhibitor, NH125], the “scaled lipid accumulation score” value under setting [3] is 0.247.
For `CCCCCCCCCCCCC[N+](C)(C)Cc1ccccc1` [Benzalkonium chloride], the “scaled lipid accumulation score” value under setting [2] is 0.182.
Consider `CCCCCCCCCCCCCCCCn1cc[n+](Cc2ccccc2)c1C`, for which the “scaled lipid accumulation score” value was ≤ -0.001 under setting [4]; ≤ -0.001 under setting [5]; ≤ -0.001 under setting [6]; 0.213 and 0.435 under setting [2].
`CC/C=C\C/C=C\C/C=C\CCCCCCCC(=O)N[C@@H](Cc1ccc(O)cc1)C(=O)O` [N-(.alpha.-Linolenoyl) Tyrosine]: the “scaled lipid accumulation score” value under setting [1] is ≤ 0.
Still for that read-out and setting: the value for `CCCCC/C=C\C=C\CCCCCCCCC(=O)O` [10(E),12(Z)-Conjugated Linoleic Acid] was 0.069.
The same measure, in the same setting: then `CCC=CCC=CCC=CCC=CCCCCC(=O)OCC` [Stearidonic Acid ethyl ester], with ≤ 0; and `CC(=O)N[C@@H](CSC/C=C(\C)CC/C=C(\C)CC/C=C(\C)CCC=C(C)C)C(=O)O` [N-acetyl-S-geranylgeranyl-L-Cysteine], with ≤ 0 and ≤ -0.021.
On to `Cc1cncc(CN2CCC(=C3c4ccc(Cl)cc4CCc4cccnc43)CC2)c1` [Rupatadine Fumarate], for which the “scaled lipid accumulation score” value under setting [3] is 0.371.
Take `Cc1cncc(CN2CCC(=C3c4ccc(Cl)cc4CCc4cccnc43)CC2)c1.O=C(O)C=CC(=O)O` [Rupatadine Fumarate]: the “scaled lipid accumulation score” value under setting [2] is 0.862 (active).
On the same count and under the same terms, then `Clc1ccc2c(c1)CCc1cccnc1C2=C1CCNCC1`, with 1.52 (active).
With `CCOC(=O)N1CCC(=C2c3ccc(Cl)cc3CCc3cccnc32)CC1` [Loratadine], the “scaled lipid accumulation score” value by setting is: under setting [3], ≤ 0; (library stock concentration: 5.2 mM) ≤ 0; under setting [2], ≤ 0 and 0.008.
In the case of `Cc1cccc(CN2CCN(C(c3ccccc3)c3ccc(Cl)cc3)CC2)c1` (stereo not given) [Meclizine hydrochloride], the “scaled lipid accumulation score” value under setting [2] was 0.376 and 0.485.
Consider `CCOC(=O)N1CCC(=C2c3ccc(Cl)cc3CCc3cccnc32)CC1` [Loratidine], for which the “scaled lipid accumulation score” value under setting [2] is 0.128.
On to `Cc1cccc(CN2CCN(C(c3ccccc3)c3ccc(Cl)cc3)CC2)c1` (stereo not given) [Meclozine dihydrochloride], for which the “scaled lipid accumulation score” value was 0.368.
In the case of `CCOC(=O)N1CCC(=C2c3ccc(Cl)cc3CCc3cccnc32)CC1`, the “scaled lipid accumulation score” value under setting [2] is ≤ 0.
Turning to `Clc1ccc2c(c1)CCc1cccnc1C2=C1CCNCC1` [Desloratidine], the “scaled lipid accumulation score” value under setting [7] is 0.46.
As for `C(=C(\CCNC1)/C1)(/c2c(cccn2)CC3)\c(ccc(Cl)c4)c34` [Desloratadine], the “scaled lipid accumulation score” value under setting [7] is 1.03 (active).
On to `Clc1ccc2c(c1)CCc1cccnc1C2=C1CCNCC1` [Desloratadine], for which the “scaled lipid accumulation score” value under setting [3] is 0.268 and the “scaled lipid accumulation score” value under setting [2] is 0.837.
Take `CCCCC/C=C/C/C=C/C/C=C/C/C=C/CCCC(=O)Oc1ccc2ccc(=O)oc2c1` [7-hydroxycoumarinyl Arachidonate]: under setting [1], the “scaled lipid accumulation score” value is ≤ 0.
Turning to `CC(C)(C)c1nc2c3cc[nH]c(=O)c3c3cc(F)ccc3c2[nH]1` [Merck -5 (0.4 mM)], under setting [5], the “scaled lipid accumulation score” value is ≤ -0.005.
With `CC(C)(C)c1nc2c3cc[nH]c(=O)c3c3cc(F)ccc3c2[nH]1` [Merck -5 (10 mM)], under setting [2], the “scaled lipid accumulation score” value is 0.114.
For `CC(C)(C)c1nc2c3cc[nH]c(=O)c3c3cc(F)ccc3c2[nH]1` [Merck -5 (2 mM)], the “scaled lipid accumulation score” value under setting [6] was ≤ -0.005.
As for `CC(C)(C)c1nc2c3cc[nH]c(=O)c3c3cc(F)ccc3c2[nH]1` [JAK Inhibitor I], the “scaled lipid accumulation score” value under setting [3] is ≤ 0.
Turning to `COc1ccc2c(c1)c(CC(=O)NCCc1ccccc1)c(C)n2C(=O)c1ccc(Cl)cc1` [N-(2-phenylethyl)-Indomethacin amide], the “scaled lipid accumulation score” value under setting [1] is 0.049.
On to `O=c1ncn2nc(Sc3ccc(F)cc3F)ccc2c1-c1c(Cl)cccc1Cl`, for which the “scaled lipid accumulation score” value is, setting by setting: under setting [4], 0.019; under setting [5], 0.039; under setting [6], 0.129; under setting [3], 0.019; under setting [2], ≤ 0 and 0.119.
Take `C[C@@H](O)[C@H]1C(=O)N2C(C(=O)OCOC(=O)C(C)(C)C)=C(SC3CN(C4=NCCS4)C3)[C@H](C)[C@H]12` [Tebipenem Pivoxil]: the “scaled lipid accumulation score” value runs as follows: under setting [3], ≤ 0; under setting [2], ≤ 0.
For `O=P(O)(O)O[C@H]1[C@@H](O)[C@H](O)[C@@H](OP(=O)(O)O)[C@H](OP(=O)(O)O)[C@H]1O` [D-myo-Inositol-2,4,5-triphosphate (sodium salt)], the “scaled lipid accumulation score” value under setting [1] is ≤ 0.
In the case of `O=C1C(Cl)=C(N2C(=O)CCC2=O)C(=O)c2ccccc21` [MEK Inhibitor II], the “scaled lipid accumulation score” value under setting [3] was 0.073.
As for `CCCCCCCCCCCCCC(=O)OCC` [Myristic Acid ethyl ester], under setting [1], the “scaled lipid accumulation score” value is 0.028.
Turning to `COc1cc2c(Nc3ccc(Br)cc3F)ncnc2cc1OCC1CCN(C)CC1` [Vandetanib  (ZD6474, Zactima) (0.4 mM)], the “scaled lipid accumulation score” value under setting [5] is 1.1 (active).
Take `COc1cc2/c(=N/c3ccc(Br)cc3F)nc[nH]c2cc1OCC1CCN(C)CC1` [Vandetanib (ZD6474)]: the “scaled lipid accumulation score” value under setting [2] is 0.754.
Take `COc1cc2ncnc(Nc3ccc(Cl)cc3F)c2cc1OC`: the “scaled lipid accumulation score” value under setting [3] is ≤ 0; the “scaled lipid accumulation score” value under setting [2] was ≤ 0 and ≤ -0.001.
As to `COc1cc2/c(=N/c3ccc(Br)cc3F)nc[nH]c2cc1OCC1CCN(C)CC1` [Vandetanib  (ZD6474, Zactima) (10 mM)], under setting [2], the “scaled lipid accumulation score” value is 0.445.
On to `COc1cc2c(Nc3ccc(Br)cc3F)ncnc2cc1OCC1CCN(C)CC1` [Vandetanib (ZD6474)], for which, under setting [3], the “scaled lipid accumulation score” value is 1.18 (active).
For `COc1cc2c(Nc3ccc(Br)cc3F)ncnc2cc1OCC1CCN(C)CC1` [Vandetanib], the “scaled lipid accumulation score” value was 1.27 (active) under setting [6] and 1.66 (active) under setting [2].
In the case of `COc1cc2ncnc(Nc3ccc(O)c(Br)c3)c2cc1OC`, the “scaled lipid accumulation score” value was ≤ 0 under setting [3] and ≤ 0 under setting [2].
For the compound `COc1cc2ncnc(Nc3ccc(O)c(Br)c3)c2cc1OC` [JAK3 Inhibitor II], under setting [3], the “scaled lipid accumulation score” value was ≤ 0.
Take `COc1cc2/c(=N/c3ccc(Br)cc3F)nc[nH]c2cc1OCC1CCN(C)CC1` [Vandetanib]: the “scaled lipid accumulation score” value by setting is: under setting [4], 0.09; under setting [5], 0.381.
Consider `C=CC(=O)N1CCC(Oc2cc3c(Nc4ccc(Cl)c(Cl)c4F)ncnc3cc2OC)CC1` [Poziotinib], for which the “scaled lipid accumulation score” value under setting [4] is 0.111, the “scaled lipid accumulation score” value under setting [5] is 0.281, the “scaled lipid accumulation score” value under setting [6] is 0.059 and the “scaled lipid accumulation score” value under setting [2] is 0.72.
With `COc1cc2c(Nc3ccc(Br)cc3F)ncnc2cc1OCC1CCN(C)CC1` [Vandetanib  (ZD6474, Zactima) (2 mM)], under setting [6], the “scaled lipid accumulation score” value was 0.855 (active).
Turning to `COc1c2ccoc2nc2c(OC)c(OCC(O)C(C)(C)O)ccc12` (stereo not given) [Evoxine], the “scaled lipid accumulation score” value is ≤ 0.
`COc1ccc(CCN(C)CCCC(C#N)(c2ccc(OC)c(OC)c2)C(C)C)cc1OC` (stereo not given) [Verapamyl hydrochloride]: the “scaled lipid accumulation score” value is 0.545.
As to `COc1ccc(CCN(C)CCCC(C#N)(c2ccc(OC)c(OC)c2)C(C)C)cc1OC` (stereo not given) [Verapamil hydrochloride], under setting [2], the “scaled lipid accumulation score” value is 0.587.
`COc1ccc(CCN(C)CCCC(C#N)(c2ccc(OC)c(OC)c2)C(C)C)cc1OC` (stereo not given) [Verapamil HCl]: the “scaled lipid accumulation score” value reads like this: under setting [3], 0.332; under setting [2], 0.536.
On to `COc1ccc(CCN(C)CCCC(C#N)(c2ccc(OC)c(OC)c2)C(C)C)cc1OC` (stereo not given) [Verapamil], for which the “scaled lipid accumulation score” value (library stock concentration: 4.4 mM) was 0.416.
Take `O=C(O)Cc1c2ccccc2n2c1[nH]c(=O)c1ccccc12`: the “scaled lipid accumulation score” value was ≤ -0.001 under setting [4], ≤ -0.001 under setting [5], ≤ -0.001 under setting [6] and ≤ -0.001 under setting [2].
Take `CCCCC[C@H](O)/C=C/[C@H]1C(=O)C[C@H](O)[C@@H]1C/C=C\CCCC(=O)OC` [Prostaglandin D2 methyl ester]: the “scaled lipid accumulation score” value under setting [1] was ≤ 0.
Regarding `CNCc1cc(-c2ccccc2F)n(S(=O)(=O)c2cccnc2)c1`, the “scaled lipid accumulation score” value under setting [3] was 0.046 and the “scaled lipid accumulation score” value under setting [2] is 0.471.
Take `CC(C)=CCC/C(C)=C/CC/C(C)=C/CC[C@]1(C)CCc2c(C)c(O)c(C)c(C)c2O1` [.alpha.-Tocotrienol]: the “scaled lipid accumulation score” value under setting [1] is 0.026.
Regarding `CCCc1c(OCC(O)COc2ccc3c(=O)cc(C(=O)O)oc3c2CCC)ccc(C(C)=O)c1O` (stereo not given), the “scaled lipid accumulation score” value under setting [2] is ≤ -0.001.
As for `c1ccc2[nH]cnc2c1` [DRB (Benzimidazole)], the “scaled lipid accumulation score” value (library stock concentration: 15.7 mM) is 0.081.
Regarding `Clc1ccc(C2(c3ccc(-c4cn[nH]c4)cc3)CCNCC2)cc1` [listing 1 of 3 here], the “scaled lipid accumulation score” value reads like this: under setting [6], 0.95 (active); under setting [2], 1.16 (active).
With `Clc1ccc(C2(c3ccc(-c4cn[nH]c4)cc3)CCNCC2)cc1` [listing 2 of 3 here], the “scaled lipid accumulation score” value under setting [4] was 0.375, the “scaled lipid accumulation score” value under setting [5] is 0.622 and the “scaled lipid accumulation score” value under setting [2] is 0.425.
On to `Clc1ccc(C2(c3ccc(-c4cn[nH]c4)cc3)CCNCC2)cc1` [listing 3 of 3 here], for which the “scaled lipid accumulation score” value under setting [3] is 1.22 (active).
As to `C[n+]1ccccc1C=NO` [Pralidoxime mesylate], under setting [2], the “scaled lipid accumulation score” value was 0.016.
Still for that read-out and setting: the value for `O=C1C2CC3CC1CC(O)(C3)C2` was 0.163; that for `N[C@H](C(=O)O)[C@H]1C[C@@H]1C(=O)O` [(2S,1'S,2'S)-2-(carboxycyclopropyl)glycine] was 0.17.
